# Results filed as inconclusive are left out. Calls of active or inactive are those of the source. Calls follow the shape of the dose curve; as a rule, active = well fitted inhibition curve with a large enough effect; inconclusive = small, poorly fitted or top-dose-only effect; inactive = no such curve, though single readings can be large or run the other way. Where a SMILES comes first, the peptide text is derived from it. [ ]: non-standard residue; d: D form. 2Abz = Nc1ccccc1C(=O)O
# Test: Primary fluorescence-based thiol-reactive (MSTI) qHTS assay for identification of artifact compounds. (AID 1845221); also: nearly all actives have a fitted effect of over 65% in size;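 as to activity change, negative = thiol reactive: thiol-reactive compounds lower the probe fluorescence signal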
# Conditions: MSTI thiol-reactivity probe, 1 h; series mostly up to 53.8 µM; activity change, negative = thiol reactive: at the top concentration
# Source text: PI: Alexander Tropsha Ph.D.
# UNC Eshelman School of Pharmacy
# University of North Carolina, Chapel Hill, North Carolina
# Hits from high-throughput screening (HTS) of chemical libraries are often false positives due to their interference with the assay detection technology. In response to this problem, we generated the largest publicly available library of chemical liabilities and developed a free webtool to predict HTS artifacts, both of which are described herein. More specifically, we generated, curated, and integrated HTS datasets for thiol reactivity, redox activity, and luciferase (firefly and nano) activity. Using these curated datasets, we developed and validated several Quantitative Structure-Interference Relationship (QSIR) models to predict nuisance behavior. […] These models were employed for virtual profiling of the National Center for Advancing Translational Science's (NCATS) in-house library, and 256 compounds for each assay were selected for the experimental validation of nuisance behavior. The BA for these external predictions ranged from 58 to 78% for compounds within the applicability domains of the models. […] The models developed in this study, along with aggregation models previously developed by our group (SCAM Detective) were implemented in "Liability Predictor," an online tool which may be used as part of chemical library design or for triaging HTS hits. Both the models and the curated datasets are publicly available at https://liability.mml.unc.edu/.
# SEQUENCE No. (e.g., 1, 2, 3, etc.); […] (e.g., Cells, Incubation, Reagent, etc.); VALUE; DESCRIPTION.
# 1; Reagent; 4 uL; […].
# 2; Compounds and control; 16 nL; Kalypsis pin tool (Wako USA) equipped with a 1536-well pin head.
# 4; Detection; Fluorescence, ViewLux microplate reader, 525 nm excitation, 598 nm emission.
# NOTES (numbers refer to Sequence numbers above)
# 1. Assays determining (E)-2-(4-mercaptostyryl)-1,3,3-trimethyl-3H-indol-1-ium (MSTI) reactivity were performed as previously described in the literature with modifications for the quick identification of compounds reacting with thiol. In brief, 4 uL of MSTI or positive control Acetyl-MSTI (final concentrations of 4 uM and 4 uM, respectively) in assay buffer (2% DMSO in 1X PBS pH 7.4) was dispensed into all wells of a 1536-well assay plate (solid-bottom black plate; Greiner Bio One, Monroe, NC).
# 2. A Wako Pin-tool (Wako Automation, Richmond, VA) was used to transfer 16 nL of compounds (consisting of 7-plates in qHTS format, final concentration range 18.3 nM to 114 uM) or control MLS001163887 (final concentration range 1.22 nM to 40 uM).
# 3. Plates were centrifuged (121xg, 15 seconds) and incubated for 1 hour at room temperature protected from light.
# 4. Samples were read for fluorescence (Ex/Em = 525(20)/598(25) nm) on a ViewLux CCD imager (PerkinElmer). Data were normalized to Acetyl-MSTI (0% activity) and MSTI (100% activity) and the resulting percent inhibition data were fitted to a 4-parameter Hill equation using NCATS in-house software.
# Potency is read from the fitted curve at half-maximal effect.
Compound,"activity change, negative = thiol reactive",Potency
CC1(C(=O)O)CCCC2(C)C1CCC13CC(CCC21)C1(CO)OC31 (stereo not given),35.4% (inactive),–
CN1CCC(c2c[nH]c3ccc(NC(=O)c4ccc(F)cc4)cc23)CC1,-17.7% (inactive),–
C=CC1(C)C=C2C(=O)CC3C(C)(C)CCCC3(C(=O)O)C2(O)CC1 (stereo not given),-11.2% (inactive),–
CC(/C=C/C1(O)C2(C)COC1(C)CC(=O)C2)O[C@@H]1O[C@H](CO)[C@@H](O)[C@H](O)[C@H]1O (stereo not given in full),–,10.3 µM (active)
CO[C@@H](Cc1ccc(OCCc2nc(-c3ccccc3)oc2C)c2ccsc12)C(=O)O,221% (inactive),–
CC1CC(O)CC(C)(C)C1(O)CCO (stereo not given),-1.81% [at 85.7 µM] (inactive),–
CCNC(=O)[C@@H]1CCCN1C(=O)[C@H](CCCN=C(N)N)NC(=O)[C@H](CC(C)C)NC(=O)[C@@H](C)NC(=O)[C@H](Cc1ccc(O)cc1)NC(=O)[C@H](CO)NC(=O)[C@H](Cc1c[nH]c2ccccc12)NC(=O)[C@H](Cc1cnc[nH]1)NC(=O)[C@@H]1CCC(=O)N1,106% [at 25.6 µM] (inactive),–
COC(=O)C1=CO[C@@H](O[C@@H]2O[C@H](CO)[C@@H](O)[C@H](O)[C@H]2O)[C@@H]2[C@@H](C)[C@@H](O)C[C@H]12,6.61% (inactive),–
C=C1[C@@H]2CC[C@@]3(C)[C@H](c4ccoc4)OC(=O)C[C@]13O[C@H]1CC(=O)C(C)(C)[C@H](CC(=O)OC)[C@]12C,60.5% [at 25.6 µM] (inactive),–
CCn1cc(C2=NOC(C(=O)Nc3c(C)n(C)n(-c4ccccc4)c3=O)C2)c(C)n1 (stereo not given),7.98% (inactive),–
CC1(C)CCC(C)(C)c2cc3c(cc21)Sc1ccccc1N=C3c1ccc(C(=O)O)cc1,0.0064% (inactive),–
C[C@@H](OC(=O)/C=C/c1ccc(O)cc1)C1=C[C@]2(C=C[C@@H]3C(C(=O)O)=CO[C@@H](O[C@@H]4O[C@H](CO[C@@H]5O[C@H](CO)[C@@H](O)[C@H](O)[C@H]5O)[C@@H](O)[C@H](O)[C@H]4O)[C@@H]32)OC1=O,–,3.98 µM (active)
O=C(c1ccc(NS(=O)(=O)c2cccc3cccnc23)cc1)N1CCN(CC2CC2)CC1,81.7% (inactive),–
CCCn1cnc2c(NCc3ccccc3)nc(N[C@H](CC)CO)nc21,-17.6% (inactive),–
CCN[C@@H]1C[C@H](N)[C@@H](O[C@H]2OC(CN)=CC[C@H]2N)[C@H](O)[C@H]1O[C@H]1OC[C@](C)(O)[C@H](NC)[C@H]1O,7.79% (inactive),–
CC1CCC2C(C(=O)O)=CC3CC(C)(C)CC132 (stereo not given),–,23.8 µM (active)
CC1(CO)CC[C@]2(C(=O)O[C@@H]3O[C@H](CO)[C@@H](O)[C@H](O)[C@H]3O)CC[C@]3(C)C(=CCC4[C@@]5(C)C[C@H](O)[C@H](O[C@@H]6OC[C@@H](O)[C@H](O)[C@H]6O)[C@@](C)(CO)C5CC[C@]43C)C2C1 (stereo not given in full),76.2% [at 11.5 µM] (inactive),–
CC(C)N(C[C@H]1O[C@@H](n2cnc3c(N)ncnc32)[C@H](O)[C@@H]1O)C1CC(CCc2nc3ccc(C(C)(C)C)cc3[nH]2)C1 (stereo not given in full),37.1% (inactive),–
COc1cc(C/C(=C/NC(C)=O)N(CC(=O)Cc2ccccc2)C(C)=O)cc2c1OCO2,0.581% [at 25.6 µM] (inactive),–
COCCN(C)Cc1ccc2nc3sc(C(=O)N(C)C4CCCCC4)cn3c2c1,60.3% (inactive),–

Compound,"activity change, negative = thiol reactive",Potency
C/C=C(\C)C(=O)O[C@@H]1CC2[C@@H](CC=C3C[C@@H](O[C@H]4C[C@H](OC)[C@H](O[C@H]5C[C@H](OC)[C@H](O[C@H]6C[C@H](OC)[C@H](O[C@H]7C[C@@H](OC)[C@H](O[C@@H]8O[C@H](CO)[C@@H](O)[C@H](O)[C@H]8O)[C@@H](C)O7)[C@@H](C)O6)[C@@H](C)O5)[C@@H](C)O4)CC[C@@]32C)[C@@]2(O)CC[C@H](C(C)=O)[C@@]12C (stereo not given in full),10.3% [at 11.5 µM] (inactive),–
OC[C@H]1O[C@@H](OC(CCCCc2ccc(O)cc2)CCc2ccc(O)cc2)[C@H](O[C@@H]2OC[C@](O)(CO)[C@H]2O)[C@@H](O)[C@@H]1O (stereo not given in full),114% [at 25.6 µM] (inactive),–
C/C=C1/[C@H](O[C@@H]2O[C@H](CO)[C@@H](O)[C@H](O)[C@H]2O)OC=C(C(=O)OC)[C@H]1CC(=O)O[C@@H]1O[C@H](CO)[C@@H](O)[C@H](O)[C@H]1O,-0.763% [at 25.6 µM] (inactive),–
Cc1c(CN(C)C(=O)/C=C/c2cnc3c(c2)CCC(=O)N3)oc2ccccc12,45.9% (inactive),–
COc1ccccc1-n1c(SCC(=O)Nc2nc3ccc(C)cc3s2)nc2c(c1=O)SCC2,-16.8% [at 25.6 µM] (inactive),–
CC(C)c1cc2c(c(O)c1O[C@@H]1O[C@H](CO)[C@@H](O)[C@H](O)[C@H]1O)CC1(O)CCC(O)C(C)(C)C1CC2 (stereo not given in full),–,9.22 µM (active)
COc1cc2c(Nc3ccc(Cl)c(Cl)c3F)ncnc2cc1OCC1C[C@@H]2CN(C)C[C@@H]2C1 (stereo not given in full),305% (inactive),–
CC(C)CNC(=O)/C=C/CCCCc1ccc2c(c1)OCO2,37.5% (inactive),–
CCOC(=O)[C@H](CCc1ccccc1)CC1(C(=O)N[C@H]2CCc3ccccc3N(CC(=O)O)C2=O)CCCC1,138% (inactive),–
C/C=C(\C)C(=O)O[C@@H](C)[C@H]1CC[C@]2(O)C3CCC4C[C@@H](OC5CC(OC)C(OC6CC(OC)C(OC7CC(OC)C(OC8OC(C)C(OC9OC(CO)C(O)C(O)C9O)C(OC)C8O)C(C)O7)C(C)O6)C(C)O5)CC[C@]4(C)C3[C@H](O)[C@@H](O)[C@]12C (stereo not given in full),94.5% [at 11.5 µM] (inactive),–
CC1(CO)CC[C@]2(C(=O)O[C@@H]3O[C@H](CO)[C@@H](O)[C@H](O)[C@H]3O)CC[C@]3(C)C(=CCC4[C@@]5(C)CC[C@H](O[C@@H]6O[C@H](C(=O)O)[C@@H](O)[C@H](O)[C@H]6O)C(C)(C)C5CC[C@]43C)C2C1 (stereo not given in full),-2.52% [at 11.5 µM] (inactive),–
CCC(C)C1NC(=O)C2CCCN2C(=O)C(C(C)C)NC(=O)c2ccccc2NC(=O)C(Cc2ccc(O)cc2)NC(=O)C(C)NC(=O)C(C(C)O)NC1=O (stereo not given) (cyclo([2Abz]VPITAY); configuration not given here),53.9% [at 25.6 µM] (inactive),–
CNC(=O)c1ccc(Nc2ncc(C(F)(F)F)c(NCc3nccnc3N(C)S(C)(=O)=O)n2)cc1,94.3% (inactive),–
COc1cc2c(cc1OC)CN(C(=O)[C@@H](NCc1ccncc1)C(C)(C)C)CC2,8.8% (inactive),–
O=C(O)c1n[nH]c2c1C[C@H]1C[C@@H]21,-1.34% (inactive),–
COc1ccc([C@@H]2N[C@H](C(=O)O)Cc3c2[nH]c2ccccc32)cc1CN1CCN(c2ccccc2F)CC1,12% (inactive),–
CC(=O)c1c(O)cc2c(c1C)C(=O)CC(O)C2 (stereo not given),–,10.6 µM (active)
C[C@@H]1O[C@@H](O[C@H]2[C@H](O)[C@@H](C(=O)O)O[C@@H](O[C@H]3CC[C@@]4(C)C(CC[C@]5(C)C4CC=C4C6CC(C)(C)CC[C@]6(C(=O)O)CC[C@]45C)C3(C)C)[C@@H]2O[C@@H]2O[C@H](CO)[C@@H](O)[C@H](O)[C@H]2O)[C@H](O)[C@H](O)[C@H]1O (stereo not given in full),296% [at 11.5 µM] (inactive),–
CCC(C)/C=C(C)/C=C/C1=CC2=C(Cl)C(=O)C(C)(OC(C)=O)C(=O)C2=CN1CCCC(=O)O (stereo not given),–,0.367 µM (active)
O=C1NCc2nc3ccccc3c(=O)n2C1Cc1c[nH]c2ccccc12 (stereo not given),-4.01% (inactive),–

# — PubChem BioAssay (NCATS)
